The record followed here is PubChem BioAssay (Tox21).

Several values for one entry are separate records, joined by “and”; a condition that tells them apart may be missing. Identical values can stand only once. More than one record can exist for a structure, and the calls need not agree. Activity calls are given as the source filed them. Unless noted, the call rests on the fitted dose curve; in most records, active means well fitted curve in the direction sought with a large enough effect in the repeat runs; inconclusive means weak or mixed curves; inactive means no such curve, though single readings can be large; an effect the other way counts as inactive or inconclusive.

Assay [1] can be described thus: qHTS assay for identifying genotoxic compounds that show differential cytotoxicity against isogenic chicken DT40 cell lines with known DNA damage response pathways - wild type cell line (AID 743012). Further: nearly all actives have a fitted effect of over 60% in size. Further: potency means the concentration at half of the fitted maximal effect. The gist of the method: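 Viability of DNA repair-proficient chicken DT40 cells was assessed by CellTiter-Glo luminescence following 40 h compound exposure at 37 C/5% CO2.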

A short description of assay [2]: qHTS assay for identifying genotoxic compounds that show differential cytotoxicity against isogenic chicken DT40 cell lines with known DNA damage response pathways - Rev3 mutant cell line (AID 743014; further: nearly all actives have a fitted effect of over 55% in size; further: potency means the concentration at half of the fitted maximal effect). (In general: Quantitative high-throughput screening tests each substance at several concentrations.)
Assay [3] can be described thus: qHTS assay for identifying genotoxic compounds that show differential cytotoxicity against isogenic chicken DT40 cell lines with known DNA damage response pathways - Rad54/Ku70 mutant cell line (AID 743015). Further: potency means the concentration at half of the fitted maximal effect; nearly all actives have a fitted effect of over 60% in size.
Assay [4] can be described thus: qHTS assay to identify small molecule antagonists of the androgen receptor (AR) signaling pathway using the MDA cell line - cell viability counter screen (AID 743041; further: nearly all actives have a fitted effect of over 45% in size; further: potency means the concentration at half of the fitted maximal effect). The method, boiled down:
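Using the breast carcinoma line MDA-kb2 AR-luc, test chemicals were co-incubated with R1881 for 16 h; CellTiter-Fluor reagent, added at 15.5 h, provided a fluorescence measure of live cells.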

Assay [5] is described as follows: qHTS assay to identify small molecule antagonists of the thyroid receptor (TR) signaling pathway - cell viability counter screen (AID 743064). Further: nearly all actives have a fitted effect of over 50% in size. Further: potency means the concentration at half of the fitted maximal effect. The method, boiled down:
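CellTiter-Fluor readout, 30 min at 37 °C/5% CO2, following 23.5 h incubation of GH3.TRE-Luc cells with test compound and 1 nM T3 (final).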

Assay [6] is described as follows: qHTS assay to identify small molecule antagonists of the thyroid receptor (TR) signaling pathway (AID 743065). Further: nearly all actives have a fitted effect of over 55% in size. Further: potency means the concentration at half of the fitted maximal effect. The gist of the method:
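Antagonism measured as loss of luciferase signal in GH3 cells stably carrying a TRE-luciferase reporter, co-treated with compound and T3 (1 nM final) for 23.5 h at 37 C. Viability was read in the same well by CellTiter-Fluor.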

For assay [7], the target named is Estrogen receptor (Homo sapiens) (UniProt P03372). Put plainly: qHTS assay to identify small molecule agonists of the estrogen receptor alpha (ER-alpha) signaling pathway (AID 743075; calls by dose curve; further: potency means the concentration at half of the fitted maximal effect; on activation: on the % scale 0 is the no-effect control and ±100 the full control effect). The settings on record: HEK293 ER-alpha-UAS-bla, beta-lactamase FRET ratio, 18 h; activation: at 70.1 µM (top of the series).
Assay [8] has the same target. Description: qHTS assay to identify small molecule agonists of the estrogen receptor alpha (ER-alpha) signaling pathway using the BG1 cell line (AID 743079). Further: potency means the concentration at half of the fitted maximal effect. On activation: on the % scale 0 is the no-effect control and ±100 the full control effect. On all read-outs here: nearly all actives have a fitted effect of over 20% in size. The conditions noted are these: BG1Luc4E2 cells, ERE-luciferase agonist, 22 h; for activation: at 70.3 µM (top of the series).
A short description of assay [9]: qHTS assay to identify small molecule antagonists of the estrogen receptor alpha (ER-alpha) signaling pathway using the BG1 cell line (AID 743080; calls by dose curve;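 further: BG1 cells stimulated with 17beta-estradiol alongside compound; on the % scale 0 is the no-effect control and ±100 the full control effect; nearly all actives have a fitted effect of over 25% in size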). The method, boiled down: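 Endogenous full-length ER-alpha in BG1-Luc-4E2 cells drives a stably integrated 4×ERE luciferase gene; compounds were tested against 17beta-estradiol over 21.5 h, with luminescence and multiplexed viability fluorescence recorded.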

The nature of assay [10]: qHTS assay to identify small molecule antagonists of the estrogen receptor alpha (ER-alpha) signaling pathway using the BG1 cell line - cell viability counter screen (AID 743081).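 Further: compound given together with 17beta-estradiol as the ER stimulus; nearly all actives have a fitted effect of over 45% in size.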 Further: potency means the concentration at half of the fitted maximal effect.
Assay [11] can be described thus: qHTS assay to identify small molecule antagonists of the androgen receptor (AR) signaling pathway - cell viability counter screen (AID 743033; further: nearly all actives have a fitted effect of over 45% in size; further: potency means the concentration at half of the fitted maximal effect).
Assay [12] addresses Androgen receptor (Homo sapiens) (UniProt P10275). Put plainly: qHTS assay to identify small molecule agonists of the androgen receptor (AR) signaling pathway using the MDA cell line (AID 743040; further: on the % scale 0 is the no-effect control and ±100 the full control effect; nearly all actives have a fitted effect of over 20% in size). The method, boiled down: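 Stable MMTV-luciferase reporter in MDA-kb2 cells; note the promoter carries GR as well as AR response elements. 16 h compound treatment, 37C, 0% CO2; ONE-Glo luminescence endpoint.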

The target is the same in assay [13]. Description: qHTS assay to identify small molecule antagonists of the androgen receptor (AR) signaling pathway using the MDA cell line (AID 743042; further: nearly all actives have a fitted effect of over 55% in size; further: potency means the concentration at half of the fitted maximal effect). The gist of the method: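 Antagonist mode: compounds plus R1881 agonist added to MDA-kb2 AR-luc cells, incubated 16 h at 37C. Luciferase reporter luminescence quantified, with multiplexed CellTiter-Fluor readout for cell viability.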

Assay [14] is described as follows: qHTS assay to identify small molecule antagonists of the estrogen receptor alpha (ER-alpha) signaling pathway - cell viability counter screen (AID 743074; calls by dose curve; further: nearly all actives have a fitted effect of over 45% in size; further: potency means the concentration at half of the fitted maximal effect).
The target in the next assay is Aromatase (Homo sapiens) (UniProt P11511). Put plainly: qHTS assay to identify aromatase inhibitors (AID 743083). Further: nearly all actives have a fitted effect of over 55% in size. Further: potency means the concentration at half of the fitted maximal effect.
A short description of assay [15]: qHTS assay to identify aromatase inhibitors - cell viability counter screen (AID 743084). Further: potency means the concentration at half of the fitted maximal effect.
Assay [16] relates to thyroid hormone receptor (rat, GH3 cells). Description: qHTS assay to identify small molecule agonists of the thyroid receptor (TR) signaling pathway (AID 743066; calls by dose curve; further: on the % scale 0 is the no-effect control and ±100 the full control effect).
The target in assay [17] is Estrogen receptor (Homo sapiens) (UniProt P03372). Description: qHTS assay to identify small molecule antagonists of the estrogen receptor alpha (ER-alpha) signaling pathway (AID 743069; active means well fitted curve in the direction sought with a large enough effect in the signal ratio in the repeat runs, not every such curve was filed as active; inconclusive means weak or mixed curves, or effect the other way; inactive means no such curve, though single readings can be large or run the other way; the % refers to the signal ratio; further: potency means the concentration at half of the fitted maximal effect). The gist of the method: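 Fluorescence intensity from a beta-lactamase FRET substrate served as the read-out. Cells: HEK293 with stably integrated ER-alpha-UAS-bla reporter. Agonist 17beta-estradiol was co-added with compounds; incubation 18 hr at 37C, substrate 2 hr at room temperature.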

Assay [18] deals with Androgen receptor (Homo sapiens) (UniProt P10275). Put plainly: qHTS assay to identify small molecule agonists of the androgen receptor (AR) signaling pathway (AID 743036; active means well fitted activation curve with a large enough effect in the signal ratio in the repeat runs, with a control signal flat, not every such curve was filed as active; inconclusive means weak or mixed curves, or effect the other way; inactive means no such curve, though single readings can be large or run the other way; the % refers to the signal ratio; further: on the % scale 0 is the no-effect control and ±100 the full control effect). The gist of the method: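 Following a 4 h settling period, AR-UAS-bla HEK293 cells were dosed with compounds for 16 h at 37C. A 2 h room-temperature incubation with LiveBLAzer B/G FRET substrate preceded the fluorescence measurement.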
Chain of Androgen receptor (Homo sapiens) (P10275 whole entry, looked up): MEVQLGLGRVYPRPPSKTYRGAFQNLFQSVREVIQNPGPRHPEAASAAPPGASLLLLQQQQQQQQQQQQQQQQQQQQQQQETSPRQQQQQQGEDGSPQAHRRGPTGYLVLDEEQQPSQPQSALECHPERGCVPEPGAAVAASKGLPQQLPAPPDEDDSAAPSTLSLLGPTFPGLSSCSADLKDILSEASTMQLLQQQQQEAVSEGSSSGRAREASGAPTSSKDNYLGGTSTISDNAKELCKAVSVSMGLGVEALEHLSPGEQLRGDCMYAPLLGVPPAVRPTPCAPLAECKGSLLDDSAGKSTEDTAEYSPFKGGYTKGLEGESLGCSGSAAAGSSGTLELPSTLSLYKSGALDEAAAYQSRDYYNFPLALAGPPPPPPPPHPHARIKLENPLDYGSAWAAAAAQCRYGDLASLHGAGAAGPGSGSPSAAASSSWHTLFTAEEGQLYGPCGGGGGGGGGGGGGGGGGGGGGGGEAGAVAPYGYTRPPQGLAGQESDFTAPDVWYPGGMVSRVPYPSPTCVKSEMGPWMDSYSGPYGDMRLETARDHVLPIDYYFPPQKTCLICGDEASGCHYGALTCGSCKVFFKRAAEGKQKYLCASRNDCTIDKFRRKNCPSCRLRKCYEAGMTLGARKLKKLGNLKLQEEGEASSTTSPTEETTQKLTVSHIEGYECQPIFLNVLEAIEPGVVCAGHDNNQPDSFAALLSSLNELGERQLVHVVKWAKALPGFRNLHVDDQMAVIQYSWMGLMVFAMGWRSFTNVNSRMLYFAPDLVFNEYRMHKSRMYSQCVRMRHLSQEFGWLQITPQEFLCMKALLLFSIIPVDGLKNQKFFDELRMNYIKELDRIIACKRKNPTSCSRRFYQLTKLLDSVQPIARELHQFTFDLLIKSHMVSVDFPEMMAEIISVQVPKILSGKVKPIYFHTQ

Chain of Aromatase (Homo sapiens) (P11511 whole entry, looked up): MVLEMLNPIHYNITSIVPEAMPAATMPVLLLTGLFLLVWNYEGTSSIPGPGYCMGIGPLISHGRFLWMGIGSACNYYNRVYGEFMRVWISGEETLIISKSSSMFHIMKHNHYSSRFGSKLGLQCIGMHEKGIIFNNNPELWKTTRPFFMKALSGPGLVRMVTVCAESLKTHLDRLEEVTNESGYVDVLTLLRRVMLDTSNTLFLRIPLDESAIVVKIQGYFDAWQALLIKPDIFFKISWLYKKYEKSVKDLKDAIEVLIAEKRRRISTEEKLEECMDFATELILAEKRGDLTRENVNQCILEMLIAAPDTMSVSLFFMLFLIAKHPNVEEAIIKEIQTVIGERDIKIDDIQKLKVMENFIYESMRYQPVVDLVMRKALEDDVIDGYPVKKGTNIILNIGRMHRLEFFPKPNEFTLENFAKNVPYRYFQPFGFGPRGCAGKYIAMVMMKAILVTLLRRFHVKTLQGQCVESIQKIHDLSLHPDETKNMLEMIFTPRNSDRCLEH
Chain of Estrogen receptor (Homo sapiens) (P03372 whole entry, looked up): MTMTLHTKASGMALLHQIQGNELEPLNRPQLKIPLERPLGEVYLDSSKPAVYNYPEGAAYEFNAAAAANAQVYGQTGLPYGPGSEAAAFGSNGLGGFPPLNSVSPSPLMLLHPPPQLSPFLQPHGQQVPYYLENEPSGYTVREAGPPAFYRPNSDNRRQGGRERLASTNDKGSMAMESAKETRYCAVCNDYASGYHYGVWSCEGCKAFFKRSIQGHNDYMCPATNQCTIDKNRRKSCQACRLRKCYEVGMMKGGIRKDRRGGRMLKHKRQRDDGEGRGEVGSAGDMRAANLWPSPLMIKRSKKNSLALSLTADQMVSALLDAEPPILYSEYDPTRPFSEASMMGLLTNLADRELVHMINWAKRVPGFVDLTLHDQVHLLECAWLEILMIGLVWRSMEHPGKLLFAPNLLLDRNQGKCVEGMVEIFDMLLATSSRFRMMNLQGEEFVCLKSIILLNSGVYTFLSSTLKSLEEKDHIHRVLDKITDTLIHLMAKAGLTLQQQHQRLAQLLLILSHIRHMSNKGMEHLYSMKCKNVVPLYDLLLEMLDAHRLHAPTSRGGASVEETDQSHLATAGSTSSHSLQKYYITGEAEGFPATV

As to `CSc1ccc2c(c1)C(N1CCN(C)CC1)Cc1ccccc1S2` (stereo not drawn), the Potency was 5.96 µM (active) in [1]; 6.68 µM (active) in assay [2]; 9.44 µM (active) in assay [3]; 7.5 µM (active) in [5]; 8.41 µM (active) in assay [6]. Moreover, the Potency entry in [4], in assay [7], in assay [9] and in [10] was “inactive” each time. In assay [8], the activation was -16.2% (inactive).
`N=C1C=CC(=C(c2ccc(N)cc2)c2ccc(N)cc2)C=C1`: the Potency in [1] was 9.69 µM (active); in assay [2], 6.86 µM (active); in assay [3], 7.7 µM (active); in assay [11] it was 15.5 µM (active); in assay [4] it was 15.4 µM (active); in assay [13], 2.43 µM (active). Further, the Potency was 9.69 µM (active) in assay [5]; 1.38 µM (active) in [14]; 13.7 µM (active) in assay [10]; 4.86 µM (active) in the assay with Aromatase (Homo sapiens); 8.63 µM (active) in assay [15]. Further, the Potency entry in assay [12] was “inactive”.
As for `O=C1C=CC(=O)N1c1ccc(Cc2ccc(N3C(=O)C=CC3=O)cc2)cc1`, the Potency in assay [1] is 0.969 µM (active); in [2] it was 1.22 µM (active); in assay [3] it was 1.54 µM (active); in [11] it was 17.4 µM (active); in [4] it was 54.5 µM (active); in assay [5], 10.9 µM (active). Also, the Potency in assay [6] was 8.63 µM (active); in assay [14], 21.9 µM (active); in the assay with Aromatase (Homo sapiens), 9.69 µM (active); in assay [15], 9.69 µM (active). Further, the Potency result in [16] and in [10] was “inactive” each time.
As for `CCOC(=O)c1nc(C(Cl)(Cl)Cl)n(-c2ccc(Cl)cc2Cl)n1`, the Potency in assay [1] is 48.6 µM (active); in [2], 34.4 µM (active); in [3], 30.6 µM (active); in assay [11], 49 µM (active); in assay [13], 68.6 µM (active); in [6], 68.6 µM (active). Further, in the assay with Aromatase (Homo sapiens), the Potency is 61.1 µM (active). Moreover, the Potency result in [4], in [14], in [7] and in assay [9] was “inactive” throughout.
As to `Cc1cc(O)c(Cl)c(C)c1Cl`, the Potency is 24.3 µM (active) in [1]; 24.3 µM (active) in assay [2]; 17.2 µM (active) in assay [3]; 27.5 µM (active) in assay [11]; 54.5 µM (active) in assay [13]; 17.2 µM (active) in assay [5]. The values for the Potency (in assay [6]; with Aromatase (Homo sapiens); in [15]) were 24.3 µM (active), 48.6 µM (active) and 61.1 µM (active), respectively. Moreover, the Potency entry in [16], in assay [7] and in assay [10] was “inactive” each time.
`O=c1[nH]sc2ccccc12`: the Potency in assay [1] was 0.433 µM (active); in assay [2], 0.433 µM (active); in assay [3], 0.686 µM (active); in [11], 24.5 µM (active); in assay [5] it was 5.45 µM (active); in [6] it was 3.06 µM (active). In addition, the figures for the Potency (with Aromatase (Homo sapiens); in assay [15]) were 30.6 µM (active) and 24.3 µM (active), respectively. The Potency entry in [17], in assay [14], in assay [7], in [9] and in [10] was “inactive” throughout. The activation in [8] is -22% (inactive).
As to `Cc1ccc(O)c(C(C)(C)C)c1`, the Potency was 27.3 µM (active) and inactive in assay [1]; 13.7 µM (active) in assay [2]; 15.3 µM (active) in assay [3]; 15.5 µM (active) in [11]; 61 µM (active) and inactive in assay [10]; 15.3 µM (active) and inactive in the assay with Aromatase (Homo sapiens). Moreover, the Potency in assay [15] was 17.2 µM (active) and inactive. The Potency entry in assay [16] was “inactive”.
For `CCCCCCOC(=O)c1ccc(O)cc1`, the Potency in assay [1] was 21.7 µM (active) and inactive; in [2], 48.6 µM (active); in [3] it was 48.6 µM (active); in assay [7], 49 µM [inconclusive] (active) and 24.5 µM [inconclusive] (active); in assay [8] it was 5.45 µM (active) and 17.2 µM (active). The Potency result in assay [11], in [18], in assay [12], in assay [4], in assay [13] and in [5] was “inactive” in each case. The Potency entry in assay [6], in assay [16], in [14] and in assay [10] was “inactive” throughout.
Consider `CCCCN(CCCC)c1ccc(C(=O)c2ccccc2C(=O)O)c(O)c1`, for which the Potency entry (in assay [2]; in assay [11]; in [12]; in assay [16]; in assay [10]; with Aromatase (Homo sapiens)) was “inactive” in each case. In addition, the Potency entry in assay [15] is “inactive”. Also, the Potency is 55 µM (active) in assay [5], 55 µM (active) in assay [6] and 49.4 µM (active) in assay [14].
Regarding `CC(C)(C)c1ccc(C(=O)CCCN2CCC(OC(c3ccccc3)c3ccccc3)CC2)cc1`, the Potency in [2] is 5.31 µM (active); in [3], 5.96 µM (active); in [5], 11.9 µM (active); in assay [6], 13.3 µM (active); in assay [14], 23.9 µM (active). Further, the Potency result (in assay [11]; in assay [4]; with Aromatase (Homo sapiens); in assay [15]) was “inactive” throughout.
Turning to `C/C=C1/C(=O)C[C@H]2[C@@H]3CCC4=CC(=O)CC[C@]4(C)[C@H]3CC[C@]12C`, the Potency in assay [1] is 21.6 µM (active); in assay [2] it was 13.6 µM (active); in assay [3] it was 19.3 µM (active); in assay [6], 9.66 µM (active). For the same molecule, the Potency result in assay [5], in assay [16], in assay [14], in assay [7] and in assay [10] was “inactive” throughout.
For `CCCCC(CC)COP(=O)(O)OCC(CC)CCCC` (stereo not drawn), the Potency entry in assay [2], in [11], in assay [4], in [16], in assay [7] and in [9] was “inactive” in each case. The Potency entry (in [10]; in the assay with Aromatase (Homo sapiens); in assay [15]) was “inactive” throughout. The Potency was 27.4 µM (active) in assay [5], 61.3 µM (active) in assay [6], 4.36 µM [inconclusive] (active) in assay [17] and 39 µM (active) in assay [14].
For the molecule `Nc1ccc2c3c(cccc13)-c1ccccc1-2`, the Potency was 61.8 µM (active) in [1]; 27.6 µM (active) in assay [2]; 55 µM (active) in assay [3]; 43.7 µM (active) in [6]; 8.72 µM (active) in [8]. For the same molecule, the Potency entry in [11], in [13] and in [16] was “inactive” each time.
